# Experimental data from PubChem BioAssay AID1159580 (chemical genetic matrix, 2015).
# Where “and” joins values, the source holds several entries; their conditions need not be identical. Identical values can stand only once. Among all 5,500 compounds or so, about 2,000 (36%) were called active. About 18% were inconclusive and are not listed. No stated cut-off is given here; in the data, active means normalized growth mostly below about 0.91 (no sharp cut-off); inconclusive means no clear call, values can overlap the other calls; inactive means mostly above about 0.92. Some of the results follow. Some compounds were tested as several samples or in several runs, with calls that do not always agree.
# Experiment: chemical genetic growth profiling, strain panel (AID 1159580);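 further: tested at 20 µM; growth read once vehicle control cultures reached saturation at 30 °C; 1 = growth at the plate median or of vehicle wells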
# Conditions: growth OD
smiles,measurement,setting,value
COC(=O)C1=C(C)NC(C)=C(C(=O)OC)C1c1ccccc1[N+](=O)[O-],normalized growth,"S. cerevisiae deletion strains, locus YKL009W, strain mrt4, stronger effect = lower value",0.959 (inactive)
same,normalized growth,"S. cerevisiae deletion strains, locus YKL068W, stronger effect = lower value",0.965 (inactive)
same,normalized growth,"S. cerevisiae deletion strains, locus YKL085W, strain MDH1 (second series), stronger effect = lower value",0.956 (inactive)
same,normalized growth,"S. cerevisiae deletion strains, locus YKL085W, strain MDH1, stronger effect = lower value",0.956 (inactive)
same,normalized growth,"S. cerevisiae deletion strains, locus YKL160W, strain elf1, stronger effect = lower value",0.901 (active)
same,normalized growth,"S. cerevisiae deletion strains, locus YKL190W, strain CNB1, stronger effect = lower value",0.84 (active)
same,normalized growth,"S. cerevisiae deletion strains, locus YKR001C, strain vps1, stronger effect = lower value",0.852 (active)
same,normalized growth,"S. cerevisiae deletion strains, locus YKR026C, strain gcn3, stronger effect = lower value",0.968 (inactive)
same,normalized growth,"S. cerevisiae deletion strains, locus YKR091W, strain srl3, stronger effect = lower value",0.954 (inactive)
same,normalized growth,"S. cerevisiae deletion strains, locus YLL001W, strain dnm1, stronger effect = lower value",0.972 (inactive)
same,normalized growth,"S. cerevisiae deletion strains, locus YLL026W, stronger effect = lower value",0.946 (inactive)
same,normalized growth,"S. cerevisiae deletion strains, locus YLL041C, strain sdh2, stronger effect = lower value",0.931 (inactive)
same,normalized growth,"S. cerevisiae deletion strains, locus YLR027C, strain aat2, stronger effect = lower value",0.899 (active)
same,normalized growth,"S. cerevisiae deletion strains, locus YLR039C, strain RIC1, stronger effect = lower value",0.535 (active)
same,normalized growth,"S. cerevisiae deletion strains, locus YLR058C, strain SHM2, stronger effect = lower value",0.996 (inactive)
same,normalized growth,"S. cerevisiae deletion strains, locus YLR102C, strain apc9, stronger effect = lower value",0.977 (inactive)
same,normalized growth,"S. cerevisiae deletion strains, locus YLR113W, strain HOG1, stronger effect = lower value",0.942 (inactive)
same,normalized growth,"S. cerevisiae deletion strains, locus YLR221C, strain rsa3, stronger effect = lower value",0.893 (active)
same,normalized growth,"S. cerevisiae deletion strains, locus YLR258W, strain gsy2, stronger effect = lower value",0.886 (active)
same,normalized growth,"S. cerevisiae deletion strains, locus YLR262C, strain YPT6 (second series), stronger effect = lower value",0.44 (active)
same,normalized growth,"S. cerevisiae deletion strains, locus YLR262C, strain YPT6, stronger effect = lower value",0.352 (active)
same,normalized growth,"S. cerevisiae deletion strains, locus YLR268W, strain sec22, stronger effect = lower value",0.764 (active)
same,normalized growth,"S. cerevisiae deletion strains, locus YLR320W, strain mms22, stronger effect = lower value",0.864 (active)
same,normalized growth,"S. cerevisiae deletion strains, locus YLR330W, strain CHS5, stronger effect = lower value",0.931 (inactive)
same,normalized growth,"S. cerevisiae deletion strains, locus YLR342W, strain FKS1 (second series), stronger effect = lower value",0.643 (active)
same,normalized growth,"S. cerevisiae deletion strains, locus YLR342W, strain FKS1, stronger effect = lower value",0.924 (inactive)
same,normalized growth,"S. cerevisiae deletion strains, locus YLR357W, strain rsc2, stronger effect = lower value",0.937 (inactive)
same,normalized growth,"S. cerevisiae deletion strains, locus YLR370C, strain arc18, stronger effect = lower value",0.942 (inactive)
same,normalized growth,"S. cerevisiae deletion strains, locus YLR371W, strain rom2, stronger effect = lower value",0.918 (inactive)
same,normalized growth,"S. cerevisiae deletion strains, locus YLR384C, strain iki3, stronger effect = lower value",0.976 (inactive)
same,normalized growth,"S. cerevisiae deletion strains, locus YLR418C, strain cdc73, stronger effect = lower value",0.706 (active)
same,normalized growth,"S. cerevisiae deletion strains, locus YML016C, strain PPZ1, stronger effect = lower value",0.899 (active)
same,normalized growth,"S. cerevisiae deletion strains, locus YML032C, strain rad52, stronger effect = lower value",0.959 (inactive)
same,normalized growth,"S. cerevisiae deletion strains, locus YML120C, strain ndi1, stronger effect = lower value",0.976 (inactive)
same,normalized growth,"S. cerevisiae deletion strains, locus YML124C, strain tub3, stronger effect = lower value",0.972 (inactive)
same,normalized growth,"S. cerevisiae deletion strains, locus YMR058W, strain fet3, stronger effect = lower value",0.231 (active)
same,normalized growth,"S. cerevisiae deletion strains, locus YMR078C, strain ctf18, stronger effect = lower value",0.981 (inactive)
same,normalized growth,"S. cerevisiae deletion strains, locus YMR125W, strain sto1, stronger effect = lower value",1.02 (inactive)
same,normalized growth,"S. cerevisiae deletion strains, locus YMR129W, stronger effect = lower value",0.958 (inactive)
same,normalized growth,"S. cerevisiae deletion strains, locus YMR205C, strain PFK2, stronger effect = lower value",0.866 (active)
same,normalized growth,"S. cerevisiae deletion strains, locus YMR223W, strain ubp8, stronger effect = lower value",0.839 (active)
same,normalized growth,"S. cerevisiae deletion strains, locus YMR231W, strain pep5, stronger effect = lower value",0.81 (active)
same,normalized growth,"S. cerevisiae deletion strains, locus YMR263W, strain SAP30, stronger effect = lower value",1 (inactive)
same,normalized growth,"S. cerevisiae deletion strains, locus YMR307W, strain GAS1, stronger effect = lower value",0.43 (active) and 0.863 (active)
same,normalized growth,"S. cerevisiae deletion strains, locus YNL067W, strain RPL9B, stronger effect = lower value",0.824 (active)
same,normalized growth,"S. cerevisiae deletion strains, locus YNL071W, strain lat1, stronger effect = lower value",0.941 (inactive)
same,normalized growth,"S. cerevisiae deletion strains, locus YNL128W, strain TEP1, stronger effect = lower value",0.642 (active)
same,normalized growth,"S. cerevisiae deletion strains, locus YNL153C, strain GIM3, stronger effect = lower value",0.939 (inactive)
same,normalized growth,"S. cerevisiae deletion strains, locus YNL175C, strain NOP13, stronger effect = lower value",1.01 (inactive)
same,normalized growth,"S. cerevisiae deletion strains, locus YNL183C, strain NPR1, stronger effect = lower value",0.927 (inactive)
same,normalized growth,"S. cerevisiae deletion strains, locus YNL197C, strain WHI3, stronger effect = lower value",0.997 (inactive)
same,normalized growth,"S. cerevisiae deletion strains, locus YNL209W, strain ssb2, stronger effect = lower value",0.698 (active)
same,normalized growth,"S. cerevisiae deletion strains, locus YNL224C, strain SQS1, stronger effect = lower value",1.02 (inactive)
same,normalized growth,"S. cerevisiae deletion strains, locus YNL233W, strain BNI4, stronger effect = lower value",0.845 (active)
same,normalized growth,"S. cerevisiae deletion strains, locus YNL248C, strain rpa49, stronger effect = lower value",0.951 (inactive)
same,normalized growth,"S. cerevisiae deletion strains, locus YNL250W, strain rad50, stronger effect = lower value",0.944 (inactive)
same,normalized growth,"S. cerevisiae deletion strains, locus YNL271C, strain bni1, stronger effect = lower value",0.909 (active)
same,normalized growth,"S. cerevisiae deletion strains, locus YNL298W, strain CLA4, stronger effect = lower value",0.953 (inactive)
same,normalized growth,"S. cerevisiae deletion strains, locus YNL307C, strain MCK1, stronger effect = lower value",0.903 (active)
same,normalized growth,"S. cerevisiae deletion strains, locus YNL322C, strain KRE1 (second series), stronger effect = lower value",1 (inactive)
same,normalized growth,"S. cerevisiae deletion strains, locus YNL322C, strain KRE1, stronger effect = lower value",0.918 (active) and 0.978 (inactive)
same,normalized growth,"S. cerevisiae deletion strains, locus YNR049C, strain mso1, stronger effect = lower value",0.962 (inactive)
same,normalized growth,"S. cerevisiae deletion strains, locus YNR052C, strain pop2, stronger effect = lower value",0.968 (inactive)
same,normalized growth,"S. cerevisiae deletion strains, locus YOL006C, strain TOP1, stronger effect = lower value",0.202 (active)
same,normalized growth,"S. cerevisiae deletion strains, locus YOL012C, strain htz1",0.327 (inactive)
same,normalized growth,"S. cerevisiae deletion strains, locus YOL147C, strain pex11, stronger effect = lower value",0.989 (inactive)
same,normalized growth,"S. cerevisiae deletion strains, locus YOR001W, strain rrp6, stronger effect = lower value",0.91 (inactive)
same,normalized growth,"S. cerevisiae deletion strains, locus YOR061W, strain CKA2, stronger effect = lower value",0.794 (active)
same,normalized growth,"S. cerevisiae deletion strains, locus YOR069W, strain VPS5, stronger effect = lower value",0.906 (active)
same,normalized growth,"S. cerevisiae deletion strains, locus YOR070C, strain gyp1, stronger effect = lower value",0.916 (active)
same,normalized growth,"S. cerevisiae deletion strains, locus YOR080W, strain dia2, stronger effect = lower value",0.978 (inactive)
same,normalized growth,"S. cerevisiae deletion strains, locus YOR083W, strain WHI5 (second series), stronger effect = lower value",1.03 (inactive)
same,normalized growth,"S. cerevisiae deletion strains, locus YOR083W, strain WHI5, stronger effect = lower value",0.909 (inactive)
same,normalized growth,"S. cerevisiae deletion strains, locus YOR106W, strain vam3, stronger effect = lower value",0.718 (active)
same,normalized growth,"S. cerevisiae deletion strains, locus YOR136W, strain idh2, stronger effect = lower value",0.965 (inactive)
same,normalized growth,"S. cerevisiae deletion strains, locus YOR144C, strain elg1, stronger effect = lower value",0.99 (inactive)
same,normalized growth,"S. cerevisiae deletion strains, locus YOR184W, strain ser1, stronger effect = lower value",0.792 (active)
same,normalized growth,"S. cerevisiae deletion strains, locus YOR231W, strain MKK1, stronger effect = lower value",0.999 (inactive)
same,normalized growth,"S. cerevisiae deletion strains, locus YOR265W, strain rbl2, stronger effect = lower value",0.903 (active)
same,normalized growth,"S. cerevisiae deletion strains, locus YOR270C, strain vph1, stronger effect = lower value",0.884 (inactive)
same,normalized growth,"S. cerevisiae deletion strains, locus YOR290C, strain snf2, stronger effect = lower value",0.958 (inactive)
same,normalized growth,"S. cerevisiae deletion strains, locus YOR316C, strain cot1, stronger effect = lower value",0.971 (inactive)
same,normalized growth,"S. cerevisiae deletion strains, locus YPL051W, strain arl3, stronger effect = lower value",0.748 (active)
same,normalized growth,"S. cerevisiae deletion strains, locus YPL055C, strain LGE1, stronger effect = lower value",0.64 (active)
same,normalized growth,"S. cerevisiae deletion strains, locus YPL078C, strain atp4, stronger effect = lower value",0.984 (inactive)
same,normalized growth,"S. cerevisiae deletion strains, locus YPL106C, strain sse1, stronger effect = lower value",0.932 (inactive)
same,normalized growth,"S. cerevisiae deletion strains, locus YPL240C, strain hsp82, stronger effect = lower value",0.9 (active)
same,normalized growth,"S. cerevisiae deletion strains, locus YPL241C, strain CIN2, stronger effect = lower value",0.918 (active) and 0.973 (inactive)
same,normalized growth,"S. cerevisiae deletion strains, locus YPL256C, strain CLN2, stronger effect = lower value",0.932 (inactive)
same,normalized growth,"S. cerevisiae deletion strains, locus YPR119W, strain clb2, stronger effect = lower value",0.981 (inactive)
same,normalized growth,"S. cerevisiae deletion strains, locus YPR141C, strain kar3, stronger effect = lower value",0.974 (inactive)
same,normalized growth,"S. cerevisiae deletion strains, locus YPR163C, strain tif3, stronger effect = lower value",0.958 (inactive)
same,normalized growth,"S. cerevisiae deletion strains, locus YPR167C, strain met16, stronger effect = lower value",0.903 (active)
same,normalized growth,"S. cerevisiae deletion strains, strain wtn01, stronger effect = lower value",0.772 (active)
same,normalized growth,"S. cerevisiae strains, strain wild type, stronger effect = lower value",0.818 (active)
